What all share (experiment): NCI-60 one-dose screen, 48 h (100 = growth as untreated, 0 = no growth, -100 = all killed)
Experiment [1] concerns NCI-H23 lung.
For experiment [2], the system named is NCI-H226 lung.
Experiment [3] concerns NCI-H322M lung.
The subject of experiment [4] is HOP-62 NSCLC.
The test system of experiment [5] is NCI-H460 lung.
The subject of experiment [6] is HOP-92 NSCLC.
Experiment [7] relates to NCI-H522 lung. As to conditions: 10 µM unless noted.
Experiment [8] deals with A549/ATCC NSCLC.
Experiment [9] concerns 786-0 renal.
For experiment [10], the system named is COLO 205 colon.

“And” between values parts separate entries of the source, which are not always exact repeats. Equal entries are not always repeated. The panel holds about 83,000 compounds, 20% with a hit somewhere; the sample as a whole holds those more often.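 In brief: 96-well plates, 48 h treatment, single concentration, percent growth endpoint.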 The source made the active and inactive calls. Rule for the calls: active = growth percent below 10; inactive = the rest.

With `COc1ccc(-n2[nH]c3c(cnc4ccccc43)c2=O)cc1`, the growth in experiment [1] (10 µM unless noted) was 73.1% (inactive) and 95.9% (inactive); in experiment [2] (10 µM unless noted), 103% (inactive) and 95.3% (inactive); in experiment [3] (10 µM unless noted) it was 93.2% (inactive) and 101% (inactive); in experiment [4] (10 µM unless noted) it was 100% (inactive) and 94.5% (inactive); in experiment [5] (10 µM unless noted) it was 103% (inactive) and 108% (inactive); in experiment [6] (10 µM unless noted) it was 99.8% (inactive) and 102% (inactive). Besides, the growth was 89.2% (inactive) in experiment [7]; 92.4% (inactive) and 102% (inactive) in [8] (10 µM unless noted); 77.7% (inactive) and 91.3% (inactive) in [9] (10 µM unless noted).

With `Cc1c(Cl)cc(Cl)c(N)c1Cl`, the growth in experiment [1] (10 µM unless noted) was 103% (inactive); in [2] (10 µM unless noted) it was 102% (inactive); in experiment [3] (10 µM unless noted), 115% (inactive); in [4] (10 µM unless noted), 107% (inactive); in [5] (10 µM unless noted) it was 105% (inactive); in [6] (10 µM unless noted), 76.9% (inactive). The growth in experiment [7] was 97.4% (inactive); in [8] (10 µM unless noted), 107% (inactive); in experiment [9] (10 µM unless noted) it was 109% (inactive).

As for `Oc1ccc(O)c(-c2ccccc2)c1`, the growth was 63.1% (inactive) in [1] (10 µM unless noted); 54.9% (inactive) in experiment [2] (10 µM unless noted); 42.9% (inactive) in [3] (10 µM unless noted); 46.6% (inactive) in [4] (10 µM unless noted); 19.7% (inactive) in [5] (10 µM unless noted); 85.8% (inactive) in experiment [6] (10 µM unless noted). Moreover, the figures for the growth in [7], in experiment [8] (10 µM unless noted) and in [9] (10 µM unless noted) were -68.3% (active), 66.1% (inactive) and 65.6% (inactive), respectively.

For the compound `NC(=O)Cc1nc(O)cc(=O)[nH]1`, the growth in experiment [1] (10 µM unless noted) was 107% (inactive); in [2] (10 µM unless noted), 99.1% (inactive); in experiment [3] (10 µM unless noted), 103% (inactive); in experiment [4] (10 µM unless noted) it was 81.6% (inactive); in experiment [5] (10 µM unless noted), 105% (inactive); in [6] (10 µM unless noted), 91.7% (inactive). In addition, the growth in [7] was 77% (inactive); in [8] (10 µM unless noted), 89.8% (inactive); in experiment [9] (10 µM unless noted), 98.4% (inactive).

Take `Nc1c(Cl)cc2c(c1Br)C(=O)c1ccccc1C2=O`: the growth was 88.2% (inactive) in [1] (10 µM unless noted); 99.5% (inactive) in [2] (10 µM unless noted); 96% (inactive) in experiment [3] (10 µM unless noted); 101% (inactive) in experiment [4] (10 µM unless noted); 110% (inactive) in experiment [5] (10 µM unless noted); 125% (inactive) in [6] (10 µM unless noted). The growth is 91.7% (inactive) in [7], 98.1% (inactive) in [8] (10 µM unless noted), 105% (inactive) in [9] (10 µM unless noted) and 104% (inactive) in experiment [10] (10 µM unless noted).

For the compound `COc1ccc(/C=N/Nc2nc3ccccc3s2)cc1`, the growth in experiment [1] (10 µM unless noted) is 105% (inactive); in experiment [2] (10 µM unless noted) it was 99.4% (inactive); in [3] (10 µM unless noted), 86.7% (inactive); in [4] (10 µM unless noted) it was 91.9% (inactive); in [5] (10 µM unless noted), 97.3% (inactive); in experiment [6] (10 µM unless noted) it was 81.6% (inactive). The growth in experiment [7] was 89% (inactive); in [8] (10 µM unless noted), 93.9% (inactive); in experiment [9] (10 µM unless noted) it was 111% (inactive); in experiment [10] (10 µM unless noted), 84.1% (inactive).

For the compound `CS/C(=C\c1ccc(C(=O)c2ccc(C)cc2)n1C)S(C)=O` (configuration not stated), the growth in experiment [1] (10 µM) was 109% (inactive); in [1] (100 µM), 66.2% (inactive); in [2] (10 µM), 81.3% (inactive); in experiment [2] (100 µM), 72.3% (inactive); in experiment [3] (10 µM), 98% (inactive); in experiment [3] (100 µM), 103% (inactive). Also, the growth in [4] (10 µM) is 96.8% (inactive); in experiment [4] (100 µM), 76.9% (inactive); in [5] (10 µM), 96.8% (inactive); in experiment [5] (100 µM), 91.4% (inactive); in [6] (10 µM) it was 71.7% (inactive); in [6] (100 µM), 64.6% (inactive). Further, the growth in [7] is 6.15% [100 µM] (active); in experiment [8] (10 µM), 85.1% (inactive); in [8] (100 µM) it was 65.7% (inactive); in experiment [9] (10 µM) it was 99.4% (inactive); in [9] (100 µM) it was 74.1% (inactive); in experiment [10] (10 µM), 126% (inactive). Besides, the growth in experiment [10] (100 µM) was 93.5% (inactive).

In the case of `Nc1nc(=S)c2[nH]cnc2[nH]1`, the growth in experiment [1] (10 µM unless noted) is 17.6% (inactive) and 161% (inactive); in experiment [2] (10 µM unless noted) it was 39% (inactive) and 37.4% (inactive); in experiment [3] (10 µM unless noted), 39.2% (inactive) and 85.7% (inactive); in [4] (10 µM unless noted) it was 16.5% (inactive) and 18% (inactive); in experiment [5] (10 µM unless noted) it was 3.77% (active) and 6.79% (active); in [6] (10 µM unless noted), -2.57% (active). Moreover, the growth was -4.74% (active) and 7.57% (active) in [7]; 31.7% (inactive) and 2.46% (active) in experiment [8] (10 µM unless noted); 17.2% (inactive) and 9.97% (active) in experiment [9] (10 µM unless noted); -27.5% (active) and 7.45% (active) in experiment [10] (10 µM unless noted).

In the case of `CC(O)CCNC(c1ccccc1)C(O)c1ccccc1` (configuration not stated), the growth is 105% (inactive) in experiment [1] (10 µM unless noted); 111% (inactive) in experiment [2] (10 µM unless noted); 112% (inactive) in [3] (10 µM unless noted); 104% (inactive) in experiment [4] (10 µM unless noted); 106% (inactive) in [5] (10 µM unless noted); 86% (inactive) in [6] (10 µM unless noted). Also, the growth was 89.8% (inactive) in experiment [7], 117% (inactive) in [8] (10 µM unless noted) and 97.9% (inactive) in experiment [9] (10 µM unless noted).

Turning to `O=[N+]([O-])c1ccc(N2CCN=N2)cc1`, the growth is 99.6% (inactive) in [1] (10 µM unless noted); 96% (inactive) in experiment [2] (10 µM unless noted); 88% (inactive) in experiment [3] (10 µM unless noted); 82.9% (inactive) in experiment [4] (10 µM unless noted); 98.9% (inactive) in experiment [5] (10 µM unless noted); 89% (inactive) in [6] (10 µM unless noted). Further, the growth in experiment [7] was 78.8% (inactive); in [8] (10 µM unless noted) it was 82.2% (inactive); in experiment [9] (10 µM unless noted), 84.8% (inactive).

On to `CCOC(=O)CN1CCC(C(=O)OCC)CC1`, for which the growth in experiment [1] (10 µM unless noted) is 102% (inactive); in experiment [2] (10 µM unless noted), 107% (inactive); in experiment [3] (10 µM unless noted) it was 124% (inactive); in experiment [4] (10 µM unless noted), 98.9% (inactive); in experiment [5] (10 µM unless noted), 108% (inactive); in experiment [6] (10 µM unless noted) it was 92.3% (inactive). Further, the growth was 96.1% (inactive) in [7], 103% (inactive) in [8] (10 µM unless noted) and 109% (inactive) in [9] (10 µM unless noted).

Source of the values: PubChem BioAssay (NCI).
